Screening data (PubChem BioAssay)
Rows were chosen to be rich in hits. Some 3.3% of all compounds tested hit in one or more screens of this group.
TbPYK inhibitor: qHTS of Trypanosoma Brucei Inhibitors; TbPYK enzyme, Kinase-Glo Plus ATP luminescence, 45 min; Potency, µM (titrated, usually from 76.8 µM), for the others: at the highest dose activity, negative = inhibition, hits mostly inhibitors; actives 0.12% (n = 410,000); further: on the % scale 0 is the no-effect control and ±100 the full control effect; nearly all actives have a fitted effect of over 50% in size
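TbPYK + substrate in 50 mM TEA pH 7.2, 100 mM KCl, 10 mM MgCl2, 0.05% BSA, 0.01% Tween-20; cpd pinned; ADP 130 uM final; 45 min RT; Kinase-Glo Plus 10 min; luminescence endpoint.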
RE007 growth inh: qHTS Assay for Inhibitors of the HIV-1 protein Vpr; AID 651644, 2012; S. pombe RE007 Vpr strain, BacTiter-Glo ATP luminescence, 24 h; Potency, µM (top dose mostly 92.2 µM), inactives show top-dose activity change, negative = less growth, actives largely listed as inhibitors; actives 0.21% (n = 360,000); active means well fitted falling curve with a large enough effect; inconclusive means small, poorly fitted or top-dose-only effect; inactive means no such curve, though single readings can be large or run the other way; further: on the % scale 0 is the no-effect control and ±100 the full control effect; nearly all actives have a fitted effect of over 50% in size
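Fission yeast RE007 carrying one integrated HIV-1 vpr copy, seeded at OD 0.01 in PMG+AL medium with 23 nL pinned compound. Grown 24 h at 30 degrees; viability read by BacTiter-Glo luminescence after 5 min.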
SARS PLP yeast: qHTS of Yeast-based Assay for SARS-CoV PLP; S. cerevisiae expressing SARS-CoV PLpro, growth rescue; actives 0.19% (n = 330,000); Potency, µM (doses to about 32.9 µM), for the others: top-dose activity, positive = growth rescue, hits mostly activators; calls by dose curve; further: 0% is about no effect; nearly all actives have a fitted effect of over 55% in size
LmPK inh: qHTS Assay for Inhibitors of Leishmania Mexicana Pyruvate Kinase (LmPK). purified LmPK, Kinase-Glo ATP luminescence, 1 h. Potency, µM (highest dose often 57.5 µM), for inactives: at the top dose activity change, negative = inhibition, hits mostly inhibitors. actives 0.37% (n = 290,000); further: on the % scale 0 is the no-effect control and ±100 the full control effect
Target sequence (Q27686 whole entry, looked up): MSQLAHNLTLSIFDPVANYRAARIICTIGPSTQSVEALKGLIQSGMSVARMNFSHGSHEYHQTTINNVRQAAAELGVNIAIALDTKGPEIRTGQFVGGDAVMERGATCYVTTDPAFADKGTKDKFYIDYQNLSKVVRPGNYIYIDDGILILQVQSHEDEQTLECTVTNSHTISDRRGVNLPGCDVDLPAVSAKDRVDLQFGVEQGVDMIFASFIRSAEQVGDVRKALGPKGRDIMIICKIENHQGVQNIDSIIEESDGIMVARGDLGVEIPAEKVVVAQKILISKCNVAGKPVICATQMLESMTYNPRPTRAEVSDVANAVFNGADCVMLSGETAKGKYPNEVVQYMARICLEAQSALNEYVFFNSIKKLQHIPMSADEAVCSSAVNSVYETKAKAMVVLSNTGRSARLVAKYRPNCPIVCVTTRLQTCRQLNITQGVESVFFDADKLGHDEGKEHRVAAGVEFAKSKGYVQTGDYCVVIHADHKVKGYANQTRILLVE
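Purified LmPK (0.1 nM) with 0.5 mM PEP and 0.1 mM ADP in imidazole buffer pH 7.2 with MgCl2/KCl, 1 h at room temperature. ATP formed was read by luciferase luminescence and normalized to no-enzyme and uninhibited controls.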
NS1 inh: qHTS Assay for Inhibitors of Influenza NS1 Protein Function. Potency, µM (doses to about 46.1 µM), for the others: at the highest dose activity, positive = more growth. actives 0.4% (n = 270,000). AID 2326, 2010; calls by dose curve; further: actives are rising curves; nearly all actives have a fitted effect of over 50% in size
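In this qHTS, NS1 from influenza A is expressed in budding yeast, where it slows growth. Cells are switched from glucose to 2% galactose medium (pH 6.0, -URA), treated with compound, and growth recovery is read at OD600.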
Sm TGR inh: qHTS Assay for the Inhibitors of Schistosoma Mansoni Peroxiredoxins; Schistosoma mansoni thioredoxin glutathione reductase (TGR), Q962Y6; purified TGR, DTNB reduction, TNB absorbance 405 nm; Potency, µM (titrated, usually from 114 µM), for inactives: top-dose activity change, negative = inhibition, hits mostly inhibitors; actives 3% (n = 360,000); AID 485364, 2010; further: on the % scale 0 is the no-effect control and ±100 the full control effect; nearly all actives have a fitted effect of over 60% in size
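TGR 20 nM + NADPH 100 uM (dispensed conc.), cpd preinc 15 min RT; start with NADPH (500 uM addition) then DTNB (15 mM addition). Kinetic TNB absorbance, 405 nm filter. Four-parameter Hill fit across titration.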
An asterisk follows results filed as active; [ ] = dose if it differs, or a comment. Unless noted, the call rests on the fitted dose curve; in most records, active means well fitted curve in the direction sought with a large enough effect; inconclusive means small, poorly fitted or top-dose-only effect, or another doubt; inactive means no such curve, though single readings can be large; an effect the other way counts as inactive or inconclusive. Potency means the concentration at half of the fitted maximal effect.

Results for O=[N+]([O-])c1ccc(S(=O)(=O)CC(CN2CCOCC2)N2CCOCC2)cc1 (stereo not drawn) ?
TbPYK inhibitor: -1.2%; RE007 growth inh: 3.1%; SARS PLP yeast: -0.6%; LmPK inh: -10.6%; Sm TGR inh: inconclusive

What do the screens show for `Cn1nnnc1SCC(=O)NCc1ccco1`?
TbPYK inhibitor: -0.1%; RE007 growth inh: 13.6%; SARS PLP yeast: inconclusive; LmPK inh: 0.0%; NS1 inh: 3.6%; Sm TGR inh: -14.0%

Results for Cc1ccc(-n2c(-c3ccncc3)n[nH]c2=S)c(C)c1 ?
TbPYK inhibitor: 7.08µM*; RE007 growth inh: 1.2%; SARS PLP yeast: 1.3%; LmPK inh: -11.5%; NS1 inh: 0.3%; Sm TGR inh: 23.1%

How did C#C[C@]1(OC(=O)CCCCCC)CC[C@H]2C3CCC4=CC(=O)CC[C@@H]4[C@H]3CC[C@@]21C (stereo partly drawn) do in these assays?
TbPYK inhibitor: 1.1%

Results for CN(N=O)c1ccc(/C=C\c2ccnc3ccccc23)cc1 ?
NS1 inh: -10.8%

How did O=c1c(O)c(-c2cc(O)c(O)c(O)c2)oc2cc(O)cc(O)c12 do in these assays?
TbPYK inhibitor: inconclusive; RE007 growth inh: 14.4%; NS1 inh: 0.0%; Sm TGR inh: 3.55µM*

What do the screens show for `Nc1cc(S(N)(=O)=O)ccc1SSc1ccc(S(N)(=O)=O)cc1N`?
NS1 inh: 8.4%

Results for Cc1ccccc1-c1nc(CS(=O)CC(=O)NC2CCCCC2)c(C)o1 (stereo not drawn) ?
TbPYK inhibitor: -10.3%; RE007 growth inh: -11.6%; SARS PLP yeast: 11.8%; LmPK inh: -0.8%; NS1 inh: -7.5%; Sm TGR inh: 39.8µM*

Results for COc1ccc(/C=N/n2c(-c3cccs3)n[nH]c2=S)cc1 ?
TbPYK inhibitor: 1.26µM*; RE007 growth inh: -6.2%; SARS PLP yeast: -5.1%; LmPK inh: -21.6%; NS1 inh: -47.3%; Sm TGR inh: inconclusive

How did CC(=O)Nc1ccc(C(=O)CN2CCN(c3ccccc3)CC2)cc1 do in these assays?
TbPYK inhibitor: 0.8%; RE007 growth inh: -5.5%; SARS PLP yeast: 2.4%; LmPK inh: 0.8%; NS1 inh: -4.5%; Sm TGR inh: 14.1µM*

How did COc1ccc(C2=CC3=C(Br)C(=O)C(C)(OC(=O)c4ccco4)C(=O)C3=CO2)cc1 (stereo not drawn) do in these assays?
TbPYK inhibitor: -16.3%; RE007 growth inh: inconclusive; SARS PLP yeast: 0.6%; LmPK inh: -14.2%; NS1 inh: -55.8%; Sm TGR inh: 5.01µM*

How did Cc1ccc(S(=O)(=O)N2CCn3cccc3C2C)cc1 (stereo not drawn) do in these assays?
TbPYK inhibitor: -4.8%; RE007 growth inh: 16.5%; SARS PLP yeast: -0.8%; Sm TGR inh: inconclusive

Results for COc1ccc(N2C(=O)/C(=C/c3ccc(C)o3)C(=O)NC2=S)cc1 ?
TbPYK inhibitor: inconclusive; RE007 growth inh: 14.0%; SARS PLP yeast: -3.1%; LmPK inh: -0.6%; NS1 inh: 13.8%; Sm TGR inh: 1.26µM*

What do the screens show for `CCCCNC(=O)CN1C(=O)c2c(c3ccccc3n2C)C1c1ccc(OC)cc1` (stereo not drawn)?
TbPYK inhibitor: 9.7%[15.4 µM]; Sm TGR inh: 17.0%

Results for O=C(O)/C=C/c1ccc([N+](=O)[O-])o1 ?
TbPYK inhibitor: -9.3%; RE007 growth inh: -5.9%; SARS PLP yeast: 3.2%; LmPK inh: 6.6%; Sm TGR inh: 28.2µM*

Results for O=c1c(=NNc2ccccc2Cl)c(=O)c2ccccc12 ?
TbPYK inhibitor: -11.8%; RE007 growth inh: 6.0%; SARS PLP yeast: -2.1%; LmPK inh: 15.8µM*; NS1 inh: -0.3%; Sm TGR inh: 2.5%

What do the screens show for `CCC(c1nnnn1CCc1ccccc1)N(Cc1ccco1)Cc1cc2c(C)ccc(C)c2[nH]c1=O` (stereo not drawn)?
TbPYK inhibitor: -1.2%; RE007 growth inh: 3.0%; SARS PLP yeast: 4.8%; LmPK inh: -2.1%; NS1 inh: inconclusive; Sm TGR inh: inconclusive

What do the screens show for `Cc1occc1C(=O)N/N=C/c1ccc(Br)s1`?
TbPYK inhibitor: -0.8%; RE007 growth inh: inconclusive; SARS PLP yeast: -2.8%; LmPK inh: 25.1µM*; NS1 inh: -5.8%; Sm TGR inh: -7.1%

Results for Cc1cc(NS(=O)(=O)c2ccc(NC(=S)NC(=O)c3ccc(F)cc3)cc2)no1 ?
TbPYK inhibitor: -4.0%; RE007 growth inh: 3.2%; SARS PLP yeast: 14.4%; LmPK inh: 0.6%; NS1 inh: 28.3%; Sm TGR inh: inconclusive

What do the screens show for `Cc1ccc(S(=O)(=O)NCCSCc2ccco2)cc1`?
TbPYK inhibitor: 1.6%; RE007 growth inh: 4.9%; SARS PLP yeast: -0.3%; LmPK inh: 16.4%; NS1 inh: -0.2%; Sm TGR inh: inconclusive

What do the screens show for `COc1ccc(NS(=O)(=O)c2ccc(NC(=S)NC(=O)c3cccc(F)c3)cc2)nn1`?
TbPYK inhibitor: 4.6%; RE007 growth inh: -0.4%; SARS PLP yeast: -8.6%; LmPK inh: -0.5%; NS1 inh: -0.2%; Sm TGR inh: 44.7µM*

How did CCC(=O)Oc1ccc(C/C(=N\O)c2ccc(O)cc2O)o1 do in these assays?
TbPYK inhibitor: -12.2%; RE007 growth inh: 12.8%; SARS PLP yeast: 1.0%; LmPK inh: 9.3%; NS1 inh: inconclusive; Sm TGR inh: 7.94µM*

How did O=C(Cn1ccc(NC(=O)OCc2ccccc2)nc1=O)NCCc1ccccn1 do in these assays?
TbPYK inhibitor: 3.3%; RE007 growth inh: 1.7%; SARS PLP yeast: -1.1%; Sm TGR inh: 31.6µM*

What do the screens show for `Cn1cc(S(=O)(=O)N2CCOCC2)cc1C(=O)NCCc1ccccc1`?
TbPYK inhibitor: -5.8%; RE007 growth inh: 7.9%; SARS PLP yeast: -0.9%; LmPK inh: -1.0%; NS1 inh: 14.1%; Sm TGR inh: 89.1µM*

What do the screens show for `O=c1c2c([nH]c3ccccc13)C(=C1CCCC1)CC2`?
TbPYK inhibitor: 2.7%; RE007 growth inh: -13.0%; SARS PLP yeast: -13.6%; LmPK inh: -0.2%; NS1 inh: -34.3%; Sm TGR inh: 12.6µM*

What do the screens show for `COc1ccc([C@@H](Nc2ccccn2)c2cc(C(C)(C)C)cc(C(C)(C)C)c2O)cc1`?
NS1 inh: -0.6%

How did Cc1ccc(C(=O)CCS(=O)(=O)c2ccc(Br)cc2)cc1 do in these assays?
TbPYK inhibitor: 1.7%; RE007 growth inh: 9.0%; SARS PLP yeast: 1.0%; LmPK inh: -8.2%; NS1 inh: 0.0%; Sm TGR inh: 0.398µM*
